# Assay results from PubChem BioAssay (EPA / NIEHS).
# The source made the active and inactive calls. How the source made its calls: active means hit-call score of the fitted dose curve at least 0.9, where 1 is the maximum; inconclusive means response in the unintended direction; inactive means score below 0.9.
# Test system: Thyroperoxidase (TPO), gene 54314
# Test: CCTE_Simmons_AUR_rTPO: CCTE's Amplex UltraRed Assay for Thyroperoxidase (TPO) Inhibition, Simmons Lab (AID 2283662);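 on AC50: potency for loss of signal meaning inhibition of peroxidase activity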
# Procedure: CCTE_Simmons_AUR_rTPO is a biochemical, single-readout assay that uses microsomes from rat thyroid gland in a tissue-based cell-free assay. Measurements were taken 0.5 hour after chemical dosing in a 384-well plate.CCTE_Simmons_AUR_rTPO is the assay component measured from the CCTE_Simmons_AUR_rTPO assay. It is designed to make measurements of thyroperoxidase (TPO) activity as detected with fluorescence intensity signals using the Amplex UltraRed technology as a form of enzyme activity reporter.Data from the assay component CCTE_Simmons_AUR_rTPO was analyzed at the endpoint, CCTE_Simmons_AUR_rTPO, in the positive analysis fitting direction relative to DMSO as the negative control and baseline of activity. Using a type of enzyme reporter, the Amplex UltraRed assay, loss-of-signal activity can be used to understand decreased peroxidase activity in the presence of excess […]. To generalize the intended target to other relatable targets, this assay endpoint is annotated to the oxidoreductase intended target family, where the subfamily is peroxidase.
# As described previously (Paul et al., 2014), the AUR substrate was repurposed to detect peroxidase (ie, TPO) activity in the presence of excess H2O2 for the AUR-TPO assay. The reaction profile for the 384-well format AUR-TPO assay is scaled to an 80 ul assay volume containing 25 uM AUR, 300 uM H2O2, and 5 ug microsomal protein in 200 mM phosphate buffer. The assay concentration of thyroid microsomal protein was approximately […]. First, rat microsomes containing TPO and diluent 200mM potassium phosphate buffer were added to opaque, black 384-well plates (Greiner, BioExpress; Kaysville, Utah) using an automated liquid handler (BioTek MicroFlo; Winooski, Vermont) with a plastic 5 ul tubing cassette. Similarly, AUR was added next by automated liquid handling. Test compounds were administered using a HDRT as described earlier to achieve a 0.5% final DMSO concentration. Finally, H2O2 (300 uM, final concentration) was then added by the BioTek MicroFlo to initiate the reaction. Microplates were incubated at 37C in the dark for 30min. Plates were then shaken on a fluorescence plate reader (FLUOStar Optima, BMG LabTech; GmbH, Germany), and endpoint fluorescence (top read) was measured using 10 flashes per well at 544/590nm excitation/emission. Three biological replicates of technical singles were run for every chemical concentration tested. A titrated range of MMI served as a positive control for TPO inhibition on each plate of the AUR-TPO screening campaign. Test chemicals were administered as a titrated series of 8 concentrations from 5 nM up to 87.5 uM [final] for 30 minutes prior to single endpoint detection. Dimethylsulfoxide [DMSO] was used as the vehicle control. Methimazole [MMI] was used as the positive control and was administered as a titrated series of 8 concentrations from 1 nM up to 271 uM [final].
SMILES,AC50,outcome
O=C(NO)c1ccccc1O,358 nM (active),–
O=c1cccc(O)[nH]1,9010 nM (active),–
CN(C)C(=S)N(C)C,–,inactive
S=c1[nH]c2cc(Cl)ccc2s1,1540 nM (active),–
COc1c[nH]ccc1=O,–,inactive
O=C(c1ccccc1)c1ccc(O)cc1,–,inactive
CCCCOC(=O)c1ccccc1O,–,inactive
Cc1ccc(C=C2C(=O)C3(C)CCC2C3(C)C)cc1 (centres undefined),–,inactive
OC(c1ccccc1)c1ccccc1,–,inactive
OCc1ncccc1O,–,inactive
O=[N+]([O-])c1ccc2[nH]c(=S)[nH]c2c1,315 nM (active),–
O=c1cc(O)cc[nH]1,–,inactive
CCOC(=O)c1cccc(O)c1,–,inactive
Cn1c(=S)[nH]c2ccccc21,503 nM (active),–
C=CC1CNC(=S)O1 (centres undefined),10600 nM (active),–
Oc1cccnc1,–,inactive
O=c1[nH]c2ccccc2s1,31300 nM (active),–
CSc1nc2ccccc2s1,–,inactive
O=C1CC(c2ccc(O)cc2)Oc2cc(O)cc(O)c21 (centres undefined),742 nM (active),–
